Structures are written as SMILES. Where a name gives a salt, the structure may show the parent alone. Unmarked numbers belong to inactive results.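 How the source made its calls: active = HIS4 sensitivity z-score above 5 vs DMSO controls; inactive = score 5 or below.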

For this assay, the system named is S. cerevisiae NKY1551 his4x/his4B, sporulating. The experiment in a line: HIS4 meiotic recombination assay sensitivity score (z-score vs DMSO controls); higher = stronger inhibition of sporulation/recombination, active = hit call of the paper. As for the experimental part: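 NIH Clinical Collection compounds were added 1:100 from stock (about 100 µM final) to S. cerevisiae. Growth: average doubling time (AvgG) over 24 h of BY4741 (wild-type) or AD1-9 (drug-efflux-pump deficient) in rich media. HIS4: the his4x/his4B heteroallelic recombination reporter strain (SK1) was sporulated 5 h with compound at 30°C, then colony density was read on -his plates after 48 h. Sensitivity score = (compound − mean of 8 DMSO controls)/SD of DMSO controls. Hit cutoffs are >2 for growth and >5 for sporulation.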
`CN(C/C=C/C#CC(C)(C)C)Cc1cccc2ccccc12` [Terbinafine hydrochloride] (stock concentration (mM, diluted 1:100): 8.9): the “HIS4 meiotic recombination assay sensitivity score” value was -0.72. The value for `CC(=O)CCCCn1cnc2c1c(=O)n(C)c(=O)n2C` [Lomifylline] (stock concentration (mM, diluted 1:100): 10) was -1.26; that for `CCC(C)n1ncn(-c2ccc(N3CCN(c4ccc(OCC5COC(Cn6cncn6)(c6ccc(Cl)cc6Cl)O5)cc4)CC3)cc2)c1=O` (stereo not given) [Itraconazole] (stock concentration (mM, diluted 1:100): 10.1) was -1.94. For `CS(=O)(=O)c1ccc(-c2cc(Br)sc2-c2ccc(F)cc2)cc1` (stock concentration (mM, diluted 1:100): 10), the “HIS4 meiotic recombination assay sensitivity score” value was 1.98.

Take `CC=CC(=O)N(CC)c1ccccc1C` [Crotamiton] (stock concentration (mM, diluted 1:100): 10.3): the “HIS4 meiotic recombination assay sensitivity score” value was 3.54. The result for `CN(C)CC[C@@H](c1ccc(Br)cc1)c1ccccn1` [Dexbrompheniramine maleate] (stock concentration (mM, diluted 1:100): 7.3) reads 7.19 (active). The result for `COc1ccc2c3c1O[C@H]1C[C@@H](O)C=C[C@@]31CCN(C)C2` [Galanthamine] (stock concentration (mM, diluted 1:100): 8.8) reads -0.9; that for `O=C1CCc2ccc(OCCCCN3CCN(c4cccc(Cl)c4Cl)CC3)cc2N1` [Aripiprazole] (stock concentration (mM, diluted 1:100): 10), -1.42. The value for `Nc1ncnc2c1ncn2[C@@H]1O[C@H](CO)C[C@@H]1O` [3-Deoxydenosine] (stock concentration (mM, diluted 1:100): 10) was 7.05 (active); that for `O=C1[C@H](CC[C@H](O)c2ccc(F)cc2)[C@@H](c2ccc(O)cc2)N1c1ccc(F)cc1` [Ezetimibe] (stock concentration (mM, diluted 1:100): 10) was -0.94; that for `C[C@@H](O)[C@H]1C(=O)N2C(C(=O)O)=C(S[C@@H]3CN[C@H](C(=O)N(C)C)C3)[C@H](C)[C@H]12` [Meropenem] (stock concentration (mM, diluted 1:100): 11.4) was -1.58. On to `N[C@@H](C(=O)N[C@@H]1C(=O)N2C(C(=O)O)=C(Cl)CS[C@H]12)c1ccccc1` [Cefaclor] (stock concentration (mM, diluted 1:100): 10), for which the “HIS4 meiotic recombination assay sensitivity score” value is 1.51. `CCC1=C[C@H]2CN(C1)Cc1c([nH]c3ccccc13)[C@@](C(=O)OC)(c1cc3c(cc1OC)N(C)[C@H]1[C@@](O)(C(=O)OC)[C@H](OC(C)=O)[C@]4(CC)C=CCN5CC[C@]31[C@@H]54)C2` [Vinorelbine bitatrate] (stock concentration (mM, diluted 1:100): 7.2): the “HIS4 meiotic recombination assay sensitivity score” value was -0.36.

Consider `Nc1ccc2cn[nH]c2c1` [6-Aminoindazole] (stock concentration (mM, diluted 1:100): 10), for which the “HIS4 meiotic recombination assay sensitivity score” value was -0.24. With `CN(C)CC/C=C1/c2ccccc2COc2ccc(CC(=O)O)cc21` [Olopatadine hydrochloride] (stock concentration (mM, diluted 1:100): 12.7), the “HIS4 meiotic recombination assay sensitivity score” value is -0.7. The result for `CNCCCC12CCC(c3ccccc31)c1ccccc12` [Maprotilline hydrochloride] (stock concentration (mM, diluted 1:100): 10) reads 9.12 (active); that for `Cc1occc(=O)c1O` [Maltol] (stock concentration (mM, diluted 1:100): 10), 0.46; that for `C[C@]12C[C@H](O)[C@H]3[C@@H](CCC4=CC(=O)CC[C@@]43C)[C@@H]1CC[C@@H]2C(=O)CO` [Corticosterone] (stock concentration (mM, diluted 1:100): 10), 1.37.

Regarding `Nc1c2c(nc3ccccc13)CCCC2` [Tacrine hydrochloride] (stock concentration (mM, diluted 1:100): 9), the “HIS4 meiotic recombination assay sensitivity score” value is -2.37. As to `O=c1c(O[C@@H]2O[C@H](CO)[C@H](O)[C@H](O)[C@H]2O)c(-c2ccc(O)c(O)c2)oc2cc(O)cc(O)c12` [Hyperoside] (stock concentration (mM, diluted 1:100): 8.8), the “HIS4 meiotic recombination assay sensitivity score” value was 0.06.

For the compound `CCN1CCC[C@H]1CNC(=O)c1cc(S(N)(=O)=O)ccc1OC` [Levosulpiride] (stock concentration (mM, diluted 1:100): 10), the “HIS4 meiotic recombination assay sensitivity score” value was 0.77.

As for `COC(=O)C1=C(C)NC(C)=C(C(=O)OC)C1c1ccccc1[N+](=O)[O-]` [Nifedipine] (stock concentration (mM, diluted 1:100): 10.7), the “HIS4 meiotic recombination assay sensitivity score” value is 1.3. For `CC1=C(C(=O)O)N2C(=O)[C@@H](NC(=O)[C@H](N)c3ccccc3)[C@H]2SC1` [Cephalexin monohydrate] (stock concentration (mM, diluted 1:100): 10), the “HIS4 meiotic recombination assay sensitivity score” value is -1.5. On to `CNC(=C[N+](=O)[O-])NCCSCc1csc(CN(C)C)n1` [Nizatidine] (stock concentration (mM, diluted 1:100): 10), for which the “HIS4 meiotic recombination assay sensitivity score” value was -0.53. The value for `O=C1CN2Cc3c(ccc(Cl)c3Cl)N=C2N1` [Anagrelide hydrochloride] (stock concentration (mM, diluted 1:100): 8.8) was -0.8; that for `C[C@H]1COc2c(C3(N)CC3)c(F)cc3c(=O)c(C(=O)O)cn1c23` [Pazufloxacin] (stock concentration (mM, diluted 1:100): 10) was -0.93; that for `CC(=O)OCC(=O)NCCCOc1cccc(CN2CCCCC2)c1` [Roxatidine acetate hydrochloride] (stock concentration (mM, diluted 1:100): 9.1) was -1.59. For `CN1CCN(C2=Nc3ccccc3Oc3ccc(Cl)cc32)CC1` [Loxapine succinate] (stock concentration (mM, diluted 1:100): 11), the “HIS4 meiotic recombination assay sensitivity score” value is 7.41 (active).

For the compound `Cc1cn([C@H]2C=C[C@@H](CO)O2)c(=O)[nH]c1=O` [Stavudine] (stock concentration (mM, diluted 1:100): 10), the “HIS4 meiotic recombination assay sensitivity score” value is -1.75. The result for `CC(=O)Nc1ccc(CC(=O)O)cc1` [Actarit] (stock concentration (mM, diluted 1:100): 10) reads 0.62; that for `Nc1nc(Cl)nc2c1ncn2[C@@H]1O[C@H](CO)[C@@H](O)[C@H]1O` [2-Chloroadenosine] (stock concentration (mM, diluted 1:100): 10), -0.54; that for `CN1C2CCCC1CC(NC(=O)c1nn(C)c3ccccc13)C2` (stereo not given) [Granisetron hydrochloride] (stock concentration (mM, diluted 1:100): 9), 0.28. The result for `CC(=O)NC[C@H]1CN(c2ccc(N3CCOCC3)c(F)c2)C(=O)O1` [Linezolide] (stock concentration (mM, diluted 1:100): 10) reads -0.83. As for `Clc1ccc(CO/N=C(\Cn2ccnc2)c2ccc(Cl)cc2Cl)c(Cl)c1` [Oxiconazole nitrate] (stock concentration (mM, diluted 1:100): 10), the “HIS4 meiotic recombination assay sensitivity score” value was -3.02. The value for `COc1ccc(-c2oc3c(CC=C(C)C)c(O[C@@H]4O[C@H](CO)[C@@H](O)[C@H](O)[C@H]4O)cc(O)c3c(=O)c2O[C@@H]2O[C@@H](C)[C@H](O)[C@@H](O)[C@H]2O)cc1` [Icariin] (stock concentration (mM, diluted 1:100): 10) was 0.32. The value for `COC(=O)C1=C(C)NC(C)=C(C(=O)OC(C)C)C1c1cccc2nonc12` (stereo not given) [Isradipine] (stock concentration (mM, diluted 1:100): 9.9) was 5.46 (active); that for `CC1CCN(CCCC(=O)c2ccc(F)cc2)CC1` [Metylperon] (stock concentration (mM, diluted 1:100): 10) was 0.9.

As to `CC(=O)[C@@]1(O)CC[C@H]2[C@@H]3C[C@H](C)C4=CC(=O)CC[C@]4(C)[C@H]3CC[C@@]21C` [Medroxyprogesterone] (stock concentration (mM, diluted 1:100): 10), the “HIS4 meiotic recombination assay sensitivity score” value is 0.24. In the case of `CCCCC1=NC2(CCCC2)C(=O)N1Cc1ccc(-c2ccccc2-c2nnn[nH]2)cc1` [Irbesartan] (stock concentration (mM, diluted 1:100): 10.1), the “HIS4 meiotic recombination assay sensitivity score” value is -0.26. The result for `COc1ccc(C2CNC(=O)C2)cc1OC1CCCC1` (stereo not given) [Rolipram] (stock concentration (mM, diluted 1:100): 10) reads -0.47.

Values taken from the supplement of paper PMC3414501.
